In all, about 33,000 sequences were measured (“e-score”: median about -0.037, highest 2% from about 0.34 on). What follows is part of a selection rich in the highest values, with near analogues and random picks from the rest.

The target in the assay is T1, GST-Rok (full length) (Bacillus subtilis subsp. subtilis str. …, UniProt O34857 1-191).
T1 sequence: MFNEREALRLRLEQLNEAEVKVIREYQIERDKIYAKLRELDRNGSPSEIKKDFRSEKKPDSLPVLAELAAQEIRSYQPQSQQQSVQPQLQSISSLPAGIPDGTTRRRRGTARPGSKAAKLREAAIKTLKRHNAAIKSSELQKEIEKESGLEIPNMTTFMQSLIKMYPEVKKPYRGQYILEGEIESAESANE
In words: protein binding microarray; Rok is a gene silencer of Bacillus subtilis; high values mean tight binding. The note with it: protein: recombinant; tags: GST (pTH5325, pDEST15-Magic modified); dsDNA, one strand shown. Summed up: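 Every oligonucleotide joins a 25-mer constant primer to a 35-mer variable part drawn from a de Bruijn sequence of order 10, so each non-palindromic 8-mer appears at least 32 times and each palindromic 8-mer 16 times. The preference for every 8-mer is reported as a unitless, rank-based enrichment score (E-score). This score spans 0.5 for the most favored 8-mer to −0.5 for the most disfavored.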
With CGTGGAGA, the binding signal turned out to be 0.119 E-score.

As for CGGAAATC, the binding signal was 0.0575 E-score.

In the case of AATGTAGG, the binding signal turned out to be 0.174 E-score. To ACCGATAT belongs 0.338 E-score; to ACATATTC, 0.27 E-score; to ATACTGTG, 0.0179 E-score.

As for TGTGAGAA, the binding signal was found to be 0.216 E-score. To CAGTGCGG belongs -0.0903 E-score. To TAACTAAA belongs 0.151 E-score; to ACTACTTA, 0.432 E-score. To ATTACGTA belongs 0.38 E-score; to CCACTACA, 0.0814 E-score. In the case of GATTTGTA, the binding signal stood at 0.249 E-score.

With AGCGTGGG, the binding signal is -0.179 E-score. To AGTATATA belongs 0.451 E-score; to TAATAGGA, 0.202 E-score. With GATGTAGA, the binding signal was 0.209 E-score. To CGTGAACA belongs 0.0255 E-score; to AGGTCACT, -0.137 E-score; to CAAATTAC, 0.356 E-score.

On to AATGTAGA, for which the binding signal turned out to be 0.389 E-score. To ACAAAATA belongs 0.34 E-score.

Take GCTTCAAC: the binding signal was 0.127 E-score. Take AGACCGTC: the binding signal was -0.193 E-score. To AAACTCTC belongs 0.106 E-score; to CTATGTCA, 0.225 E-score. To TAGATATA belongs 0.339 E-score. As for TCGATTAA, the binding signal is 0.142 E-score.

As to AACTAGAC, the binding signal was 0.103 E-score. To CTCTTCGC belongs 0.197 E-score; to CGAGATAG, 0.0866 E-score. To AAATACTC belongs 0.227 E-score; to GCTAGCTA, 0.156 E-score; to ATCTACCG, 0.409 E-score. To AGTCAAAA belongs 0.108 E-score; to GAACTAGC, 0.176 E-score; to ACTAGAAA, 0.344 E-score. As for ATACGGTA, the binding signal was 0.348 E-score.

Consider ATTATCTA, for which the binding signal came to 0.412 E-score.

Consider AGATAGTC, for which the binding signal is 0.0258 E-score. Turning to ATCTACAT, the binding signal is 0.372 E-score.

In the case of GATACTAA, the binding signal was found to be 0.307 E-score. To GACAACTA belongs 0.333 E-score; to GAAAAATA, 0.279 E-score. To GTACCTAA belongs 0.132 E-score; to GCTAGTAA, 0.294 E-score; to GGTATTTA, 0.356 E-score. To CGGTAGGA belongs 0.281 E-score; to ACAAGACG, -0.0878 E-score. As for ACGTAAAG, the binding signal stood at 0.0236 E-score. To GACTATTA belongs 0.157 E-score; to GAGAGAGA, -0.124 E-score. To CGAAACTA belongs 0.446 E-score; to CATAATTA, 0.362 E-score. To AGCTACCC belongs -0.139 E-score; to ATATAGAC, 0.0949 E-score; to GGACTATA, 0.0812 E-score. With ATATGTTA, the binding signal amounted to 0.395 E-score.

As to AGATATAG, the binding signal is 0.151 E-score.

Turning to CAACGACG, the binding signal was found to be -0.1 E-score. To CATACATA belongs 0.366 E-score.

Take CCGACTAA: the binding signal turned out to be 0.0388 E-score.

Turning to TAGTACGA, the binding signal turned out to be 0.359 E-score. To ATGTAGAC belongs 0.257 E-score; to AACGGCGC, -0.0478 E-score; to GAATATTA, 0.0406 E-score. To AACTACCC belongs 0.292 E-score; to CGATACTA, 0.328 E-score. To ACGGTATA belongs 0.252 E-score; to CTATGTAC, 0.186 E-score. With CCTACTTC, the binding signal amounted to 0.211 E-score.

Turning to AAATTCTT, the binding signal was determined as 0.0789 E-score.

With CTAAACTA, the binding signal came out at 0.336 E-score. To CTAGTATA belongs 0.409 E-score.

Take CTAGATGA: the binding signal was found to be 0.0637 E-score. As for GTACGGCA, the binding signal stood at -0.048 E-score. To GACTTCTA belongs 0.0634 E-score; to ACTACTAC, 0.4 E-score.

ATACAATC: the binding signal stood at 0.192 E-score. To ACTTACTA belongs 0.306 E-score; to GTGCTTTA, -0.00122 E-score; to CACTACGA, 0.174 E-score. To CTAATATC belongs 0.255 E-score. To CAGATTAG belongs 0.083 E-score. Take GAACTACA: the binding signal came out at 0.222 E-score. To CATAGAAA belongs 0.129 E-score; to ATTGTTAC, 0.15 E-score; to CGTGACAA, -0.11 E-score. To CCGGTAAA belongs 0.107 E-score; to ATGGTAGG, 0.243 E-score. Turning to TAAAGCCA, the binding signal is -0.0305 E-score. Consider CTAGTTCA, for which the binding signal came out at 0.152 E-score. To GTTTGTAA belongs 0.172 E-score; to AGACTGGA, -0.123 E-score.

Consider CCTATTAC, for which the binding signal stood at 0.285 E-score. To AGGTAGTA belongs 0.364 E-score; to GTTGATCA, -0.00765 E-score; to TTGGTAAA, 0.217 E-score. To ACTTTCTA belongs 0.386 E-score.

For TACTTCGA, the binding signal was 0.332 E-score. As to AATTGTAG, the binding signal worked out at 0.28 E-score. AATTTACT: the binding signal stood at 0.384 E-score.

On to ACCTTAAC, for which the binding signal was -0.0118 E-score. As for ACCTTGGA, the binding signal was -0.145 E-score. To TGCTGAAA belongs -0.0464 E-score; to GAAATACC, 0.175 E-score; to TCAAGCAA, -0.0617 E-score. In the case of AGGTTTAA, the binding signal was 0.00862 E-score. To ATTGTACA belongs 0.369 E-score; to CCTAGATA, 0.101 E-score. To ATTTTCTC belongs 0.264 E-score; to AACAACTT, 0.174 E-score; to ATTCACGA, -0.0154 E-score. To AATATTCC belongs 0.131 E-score; to CCTATCAC, 0.0828 E-score. For the sequence TACGTATA, the binding signal came to 0.35 E-score. To ATATTTTC belongs 0.326 E-score; to GCAAACAA, -0.152 E-score.

On to TGATAAAA, for which the binding signal came out at 0.27 E-score. To AGTACGCA belongs 0.194 E-score; to AGTAGACA, 0.0413 E-score; to CATTGAAA, -0.0384 E-score. ATAAATTA: the binding signal turned out to be 0.347 E-score.

With GGCATCTA, the binding signal worked out at -0.0204 E-score. To GTCCAGAA belongs -0.0598 E-score. To CAATTACC belongs 0.133 E-score. To AATCTAGC belongs 0.2 E-score; to ACAAGAAA, -0.0731 E-score.

Take AGACAACG: the binding signal was found to be -0.0674 E-score.

ACACTACG: the binding signal worked out at -0.0357 E-score. Take AGAACTAT: the binding signal is 0.381 E-score. To AAGCTTCC belongs -0.103 E-score; to CCAAATGG, -0.148 E-score; to GACTAGAA, 0.15 E-score.

Consider ATAAACTG, for which the binding signal was 0.175 E-score. To ATACATCA belongs 0.191 E-score; to GATATACC, 0.291 E-score; to ATGTACAT, 0.409 E-score. With GGTGTGTA, the binding signal is 0.271 E-score. To ATTAGCAA belongs 0.0548 E-score; to AAACTACT, 0.484 E-score.

ATAAGGAC: the binding signal was -0.2 E-score. To ACAAACTG belongs 0.127 E-score; to AATTTTCG, 0.139 E-score. To AGTAATTC belongs 0.29 E-score; to CCCTTTTA, -0.102 E-score.

Turning to ACTTTCTC, the binding signal was 0.0817 E-score. To GGATATAA belongs 0.271 E-score; to GAACAACA, -0.0557 E-score; to ATTATAAA, 0.157 E-score.

Turning to GGCTAAGA, the binding signal is 0.000408 E-score. To AGTACGCC belongs -0.149 E-score; to ATTGATCA, 0.101 E-score; to AACTAGCG, 0.241 E-score. To AAGTATAC belongs 0.251 E-score.

As to GTTAGAAC, the binding signal is 0.0808 E-score. For ATTTACAG, the binding signal stood at 0.24 E-score. Consider GTATACCA, for which the binding signal came to 0.311 E-score. To ACCTTGCG belongs -0.00332 E-score; to AGTACTAC, 0.389 E-score; to CCCAGTAG, 0.151 E-score. As to ACTAGTAC, the binding signal turned out to be 0.41 E-score. To CGATCTAC belongs 0.371 E-score; to ATGTACAG, 0.3 E-score.

As for ACCTATGG, the binding signal was -0.177 E-score.

As to AGAACTAA, the binding signal stood at 0.254 E-score.

On to GACTATCA, for which the binding signal turned out to be -0.0777 E-score. For the sequence CCTAATTA, the binding signal is 0.228 E-score. To TATACAAA belongs 0.402 E-score; to ACAATGAC, 0.00584 E-score. GGATAGAA: the binding signal was 0.171 E-score.

As for GCGAGAAA, the binding signal was -0.035 E-score. To CTCTAAAC belongs 0.0676 E-score; to TACTCTGA, -0.0307 E-score.

(Values after publication PMC6212790, “How bacterial xenogeneic silencer rok distinguishes foreign from self DNA in its resident genome”.)
